Screening data deposited in PubChem by National Center for Advancing Translational Sciences (NCATS).
An excerpt weighted towards active compounds, which were near 5.8% of everything screened.
RORg inh: inhibitors of mouse ROR gamma transcriptional activity; P51450; Drosophila S2 Gal4-RORgamma UAS-luciferase reporter, 20 h; Potency, µM (doses to about 53.6 µM), hits mostly inhibitors; actives 5.4% (n = 310,000); AID 2551; note: nearly all actives have a fitted effect of over 60% in size
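Schneider cells (Drosophila), stable Gal4 DBD–ROR gamma + UAS-luc; 1 hr cmpd preincubation; Cu2+ induction 700 uM final; 20 hr ambient; luminescence.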
VP16 counter: counter-screen for ROR gamma inhibitors: Gal4-VP16 reporter; Drosophila S2 Gal4-VP16 UAS-luciferase, luminescence, 20 h; actives 3.5% (n = 310,000); AID 2546; Potency, µM (highest dose often 53.6 µM), usual class: inhibitors;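 note: Gal4-VP16 expression switched on by copper sulfate through the metallothionein promoter; nearly all actives have a fitted effect of over 50% in size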
TRPV1 agonist: activates the human vanilloid receptor TRPV1; Q8NER1; TRPV1-expressing cells, Fluo-8 calcium influx, agonist mode; activation, % at 8.33 µM; actives 0.19% (n = 320,000); in the data active = activation above about 80%; inconclusive = between about 30% and that limit
Target sequence (Q8NER1 whole entry, looked up): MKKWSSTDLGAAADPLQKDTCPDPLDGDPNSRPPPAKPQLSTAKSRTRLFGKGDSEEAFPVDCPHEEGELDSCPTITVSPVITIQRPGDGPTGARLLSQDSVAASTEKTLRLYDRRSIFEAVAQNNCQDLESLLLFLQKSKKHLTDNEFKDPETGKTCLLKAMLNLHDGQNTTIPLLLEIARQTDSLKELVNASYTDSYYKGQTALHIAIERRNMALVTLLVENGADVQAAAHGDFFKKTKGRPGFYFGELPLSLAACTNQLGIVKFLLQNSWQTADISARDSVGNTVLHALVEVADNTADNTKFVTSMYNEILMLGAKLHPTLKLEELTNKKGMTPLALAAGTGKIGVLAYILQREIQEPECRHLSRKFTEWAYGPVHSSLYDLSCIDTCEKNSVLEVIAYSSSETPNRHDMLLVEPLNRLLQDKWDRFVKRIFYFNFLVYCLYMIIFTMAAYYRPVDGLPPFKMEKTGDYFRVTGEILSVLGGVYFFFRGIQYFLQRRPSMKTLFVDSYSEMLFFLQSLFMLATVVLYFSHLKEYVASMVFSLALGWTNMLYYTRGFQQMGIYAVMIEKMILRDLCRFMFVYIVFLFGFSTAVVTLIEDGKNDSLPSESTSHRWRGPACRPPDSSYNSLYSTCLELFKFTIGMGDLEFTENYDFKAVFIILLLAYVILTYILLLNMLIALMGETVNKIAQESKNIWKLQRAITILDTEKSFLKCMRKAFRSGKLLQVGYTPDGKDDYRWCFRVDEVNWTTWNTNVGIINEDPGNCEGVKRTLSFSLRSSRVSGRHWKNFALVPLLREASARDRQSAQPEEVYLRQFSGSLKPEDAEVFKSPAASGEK
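TRPV1-expressing cells were cultured overnight at 35.5C and loaded with Fluo-8 calcium dye for 40 to 90 min at room temperature. After a 10 s baseline, compound was added and calcium influx was read kinetically for 3 min (ex 480/em 520 nm).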
TRPV1 PAM: potentiators of human vanilloid receptor 1 (TRPV1); Q8NER1; TRPV1-expressing cells, Fluo-8 calcium influx, capsaicin EC20 potentiation; potentiation, % at 8.33 µM; actives 0.02% (n = 320,000); AID 540277; in the data active = potentiation above about 80%; inconclusive = between about 30% and that limit
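Fluo-8 calcium influx in TRPV1-expressing cells, kinetic read (ex 480/em 520 nm). Compound added and read 3 min for agonist activity, followed by capsaicin at EC20 final and 2 min further read for enhancement.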
uPA generation: cell surface uPA generation inhibition; cell surface uPA generation assay, qHTS; Potency, µM (series often up to 38.3 µM), hits mostly inhibitors; actives 0.31% (n = 330,000); AID 540303; active = well fitted inhibition curve with a large enough effect; inconclusive = small, poorly fitted or top-dose-only effect; inactive = no such curve, though single readings can be large or run the other way; tested in mouse RAW 264.7 cells; note: nearly all actives have a fitted effect of over 55% in size
Numbers stand for hits; [ ] = another dose, or the depositor's remark. Unless noted, calls come from the whole dose curve; as a rule, active = well fitted curve in the direction sought with a large enough effect; inconclusive = small, poorly fitted or top-dose-only effect, or another doubt; inactive = no such curve, though single readings can be large; an effect the other way counts as inactive or inconclusive.

What do the screens show for `COc1cc(NC(=S)N2CCN(C)CC2)cc(OC)c1`?
RORg inh: inactive; VP16 counter: inactive; TRPV1 agonist: inactive; TRPV1 PAM: inactive; uPA generation: inactive

What do the screens show for `O=C(Cc1cccs1)N1CCN(S(=O)(=O)c2ccc(F)c(F)c2)CC1`?
TRPV1 agonist: inactive; TRPV1 PAM: inactive; uPA generation: inactive

What do the screens show for `S=c1[nH]c(-c2ccc(Br)cc2)cn1CCc1ccccc1`?
RORg inh: 6.3µM; VP16 counter: inactive[10 µM]; TRPV1 agonist: inactive; TRPV1 PAM: inactive; uPA generation: inactive

How did O=C1NC(c2ccccn2)Nc2sc3c(c21)CCC3 (stereo unspecified) do in these assays?
RORg inh: 14.1µM; VP16 counter: inconclusive; TRPV1 agonist: inactive; TRPV1 PAM: inactive; uPA generation: inactive

How did Cc1cc(NC(=O)c2c(F)cccc2F)n(-c2nc3ccccc3[nH]2)n1 do in these assays?
RORg inh: 3.5µM; VP16 counter: 6.3µM; TRPV1 agonist: inconclusive; TRPV1 PAM: inactive

How did Cc1ccccc1C(=O)N(Cc1nc2ccccc2c(=O)[nH]1)C1CCCC1 do in these assays?
RORg inh: inconclusive; VP16 counter: inactive; TRPV1 agonist: inactive; TRPV1 PAM: inactive; uPA generation: inactive

How did C=C[C@@]1(C)CC(=O)[C@@]2(O)[C@@]3(C)[C@@H](O)CCC(C)(C)[C@@H]3[C@H](OC(=O)CCN(C)C)[C@H](OC(C)=O)[C@@]2(C)O1 do in these assays?
RORg inh: inactive; VP16 counter: inactive

How did Cc1ccnc(Nc2nc(-c3ccc(O)cc3O)cs2)c1 do in these assays?
RORg inh: 0.71µM; VP16 counter: 2.2µM; TRPV1 agonist: inactive; TRPV1 PAM: inactive; uPA generation: inconclusive

What do the screens show for `O=C(COc1ccc2c(c1)OCO2)Nc1nccs1`?
RORg inh: 10µM; VP16 counter: inconclusive; TRPV1 agonist: inactive; TRPV1 PAM: inactive; uPA generation: inactive

What do the screens show for `Cc1ccsc1CN(C)C(=O)c1ccc(Oc2ccccc2)cc1`?
RORg inh: inconclusive; VP16 counter: inactive; TRPV1 agonist: inactive; TRPV1 PAM: inactive; uPA generation: inactive

What do the screens show for `O=[N+]([O-])c1ccc(Oc2cccc3cccnc23)c([N+](=O)[O-])c1`?
RORg inh: 8.9µM; VP16 counter: inconclusive; TRPV1 agonist: inactive; TRPV1 PAM: inactive; uPA generation: inactive

How did O=C(NC(=S)Nc1ccccc1N1CCCC1)c1ccccc1[N+](=O)[O-] do in these assays?
RORg inh: 2.8µM; VP16 counter: 4µM; TRPV1 agonist: inconclusive; TRPV1 PAM: inactive; uPA generation: inactive

How did CNC(=S)Nc1ccccc1-c1ccccc1 do in these assays?
RORg inh: 11µM; VP16 counter: inconclusive; TRPV1 agonist: inactive; TRPV1 PAM: inactive; uPA generation: inactive

How did Cc1nnnn1/C(=C\c1ccccc1)C(=O)OCC(=O)NC1CCCCC1 do in these assays?
TRPV1 agonist: inactive; TRPV1 PAM: inactive; uPA generation: 7.9µM

How did O=C(N/N=C/c1cc(Br)cc([N+](=O)[O-])c1O)c1ccc(NC(=O)c2ccc(F)cc2)cc1 do in these assays?
RORg inh: 8.9µM; VP16 counter: 11µM; TRPV1 agonist: inconclusive; TRPV1 PAM: inactive; uPA generation: inactive

How did CNC(=S)N/N=C(\C)c1cccc([N+](=O)[O-])c1 do in these assays?
RORg inh: 3.55µM; VP16 counter: 4.47µM; TRPV1 agonist: inactive; TRPV1 PAM: inactive; uPA generation: inactive

How did O=C(CN1c2ccccc2Sc2ccccc21)NNC(=S)Nc1ccc(Cl)cc1 do in these assays?
RORg inh: 10µM; VP16 counter: inconclusive; TRPV1 agonist: inactive; TRPV1 PAM: inactive; uPA generation: inactive

Results for Cc1cc(NC(=O)CSc2nnc(-c3ccncc3)n2-c2ccccc2)no1 ?
RORg inh: inactive; VP16 counter: inactive; TRPV1 agonist: inactive; TRPV1 PAM: inactive; uPA generation: inactive

Results for Cc1noc(C)c1CSc1ncnc2sc3c(c12)CCCCC3 ?
RORg inh: 7.9µM; VP16 counter: inconclusive; TRPV1 agonist: inactive; TRPV1 PAM: inactive; uPA generation: inactive

Results for Cn1cc(Cl)c(C(=O)Nc2nccs2)n1 ?
RORg inh: inactive; VP16 counter: inactive; TRPV1 agonist: inactive; TRPV1 PAM: inactive; uPA generation: inactive

What do the screens show for `Cc1nc(Cl)sc1C(=O)Nc1cccc(Cl)c1C`?
RORg inh: inactive; VP16 counter: inactive; TRPV1 agonist: inactive; TRPV1 PAM: inactive; uPA generation: inactive

What do the screens show for `COc1cccc(/C=N/NC(=S)Nc2cccnc2)c1`?
RORg inh: 2.51µM; VP16 counter: 3.16µM; TRPV1 agonist: inactive; TRPV1 PAM: inactive; uPA generation: inactive

What do the screens show for `Cc1ccc(/C=C/C(=O)c2ccccc(=O)c2O)c(C)c1`?
RORg inh: 7.1µM; VP16 counter: inconclusive; TRPV1 agonist: inactive; TRPV1 PAM: inactive; uPA generation: inactive

What do the screens show for `Cc1n[nH]c(C)c1CCCCOc1ccccc1F`?
RORg inh: inconclusive; VP16 counter: inconclusive; TRPV1 agonist: inactive; TRPV1 PAM: inactive; uPA generation: inactive

How did O=C(O)COc1ccccc1/C=N/NC(=O)c1cc(-c2ccc(Cl)cc2)nc2ccccc12 do in these assays?
RORg inh: inactive; VP16 counter: inactive; TRPV1 agonist: inactive; TRPV1 PAM: inactive; uPA generation: inactive

How did COc1ccc(CNC(=O)CN2C(=O)COc3ccc(S(=O)(=O)N4CCC(C)CC4)cc32)cc1 do in these assays?
RORg inh: inactive; VP16 counter: inactive; TRPV1 agonist: inactive; TRPV1 PAM: inactive; uPA generation: inactive

What do the screens show for `Nc1c(S(=O)(=O)O)cc(Nc2ccc(Cl)cc2)c2c1C(=O)c1ccccc1C2=O`?
RORg inh: inactive; VP16 counter: inconclusive

What do the screens show for `COCC1CCN(C(=O)C2CCC(=O)N(Cc3cccc(F)c3)C2)CC1` (stereo unspecified)?
RORg inh: inactive; VP16 counter: inactive; TRPV1 agonist: inactive; TRPV1 PAM: inactive; uPA generation: inactive

What do the screens show for `Cc1ccccc1NC(=O)CCC(=O)OCC(=O)c1ccc(-c2ccccc2)cc1`?
RORg inh: 7.9µM; VP16 counter: 10µM; TRPV1 agonist: inactive; TRPV1 PAM: inactive; uPA generation: inactive

How did N#CCCn1c(=O)c(-c2cccs2)nc2cnc(OCc3ccccc3)nc21 do in these assays?
RORg inh: inactive; VP16 counter: inactive

What do the screens show for `CC[C@H](C)[C@H](NC(=O)CNC(=O)[C@H](CCCNC(=N)N)NC(=O)[C@H](CO)NC(=O)[C@H](C)NC(=O)[C@H](Cc1ccc(O)cc1)NC(=O)[C@H](Cc1c[nH]c2ccccc12)NC(=O)[C@H](C)NC(=O)[C@@H]1CCCN1C(=O)[C@H](CC(N)=O)NC(=O)[C@@H](NC(=O)[C@H](CC(=O)O)NC(=O)[C@@H]1CCCN1C(=O)[C@@H](N)[C@@H](C)O)[C@@H](C)CC)C(=O)N[C@@H](CCCNC(=N)N)C(=O)N1CCC[C@H]1C(=O)N[C@H](C(=O)NCC(=O)N[C@@H](CCCNC(=N)N)C(=O)N[C@@H](Cc1ccccc1)C(N)=O)C(C)C`?
RORg inh: inactive; VP16 counter: inactive

Results for O=C(O)CCN1C(=O)/C(=C\c2ccncc2)SC1=S ?
RORg inh: inactive; VP16 counter: inactive; TRPV1 agonist: inactive; TRPV1 PAM: inactive; uPA generation: inactive

Results for NNC(=O)c1sc2cc(C(F)(F)F)cnc2c1-c1cccs1 ?
RORg inh: 10µM; VP16 counter: inconclusive; TRPV1 agonist: inactive; TRPV1 PAM: inactive; uPA generation: inactive
